Only some compounds are listed: those with a hit (about 1.4% of all), similar ones and a draw of the others.
TrxR1 inh = qHTS Assay for Inhibitors of Mammalian Selenoprotein Thioredoxin Reductase 1 (TrxR1): qHTS | hit rate 1% among 390,000 | recombinant rTrxR1, NADPH fluorescence consumption, selenite substrate | AID 588453, 2011 | Potency, µM (series often up to 114 µM), actives largely listed as inhibitors; further: nearly all actives have a fitted effect of over 65% in size
Target sequence (O89049 whole entry, looked up): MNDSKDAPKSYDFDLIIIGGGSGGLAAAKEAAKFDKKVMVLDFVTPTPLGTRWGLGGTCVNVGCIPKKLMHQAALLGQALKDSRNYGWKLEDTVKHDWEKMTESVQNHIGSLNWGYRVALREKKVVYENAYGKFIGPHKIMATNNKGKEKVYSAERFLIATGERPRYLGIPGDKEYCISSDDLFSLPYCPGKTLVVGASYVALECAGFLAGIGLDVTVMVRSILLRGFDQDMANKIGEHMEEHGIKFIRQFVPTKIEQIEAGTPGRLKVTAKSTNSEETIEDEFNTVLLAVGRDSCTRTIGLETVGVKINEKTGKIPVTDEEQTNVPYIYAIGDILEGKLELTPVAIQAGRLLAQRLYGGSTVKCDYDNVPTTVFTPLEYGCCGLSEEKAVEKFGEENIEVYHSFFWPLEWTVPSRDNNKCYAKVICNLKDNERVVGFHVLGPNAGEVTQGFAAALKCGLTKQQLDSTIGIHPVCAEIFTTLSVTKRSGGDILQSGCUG
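Rat TrxR1 (90 nM in the dispensed reagent) was pre-reduced with 400 uM NADPH for 5 min at room temperature, then incubated with compound for 15 min. After 400 uM selenite was added, NADPH fluorescence (Ex 340/Em 450 nm) was followed for 8 min.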
Pin1 inh = qHTS Assay to Find Inhibitors of Pin1. Pin1 FP peptide displacement, HiFluor488, 10 min. hit rate 0.009% among 390,000. Potency, µM (doses to about 115 µM), usual class: inhibitors. Peptidyl-prolyl cis-trans isomerase NIMA-interacting 1 (Homo sapiens), Q13526; active means well fitted inhibition curve with a large enough effect in the polarisation, with a control signal flat, not every such curve was filed as active; inconclusive means small, poorly fitted or top-dose-only effect, or effect the other way, or a change in a side signal; inactive means no such curve, though single readings can be large or run the other way; the % refers to the polarisation
Target sequence (Q13526 whole entry, looked up): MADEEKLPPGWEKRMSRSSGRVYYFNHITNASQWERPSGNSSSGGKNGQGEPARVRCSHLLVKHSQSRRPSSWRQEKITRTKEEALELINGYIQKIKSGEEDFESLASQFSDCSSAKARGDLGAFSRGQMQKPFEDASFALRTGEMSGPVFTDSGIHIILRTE
N370S GC mod = qHTS Assay for Inhibitors and Activators of N370S glucocerebrosidase as a Potential Chaperone Treatment of Gaucher Disease | N370S GC spleen homogenate, 4MU-glucoside fluorescence | Potency, µM (series often up to 59.4 µM), usual class: inhibitors | hit rate 0.092% among 330,000
pAkt inh = HTS Assay for Inhibitors of Akt Phophorylation: Primary Screen; hit rate 0.32% among 360,000; AID 651550, 2012; Neuro2A IGF-stimulated pAkt S473 HTRF, 20 min; active compounds read low; activity change, % for hits at 50 µM; in the data active means activity change below about -80%; inconclusive means mostly about -51% to -80%
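Neuro2A cells in DMEM with 0.5% FBS, overnight at 37 deg C, given compound at single 50 µM final, then IGF (6 nM final) for 20 min at 37 deg C. Lysed; phospho-Akt Ser473 by HTRF after 24 h, 665/615 ratio.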
AT treatment = qHTS Assay for Identifying a Potential Treatment of Ataxia-Telangiectasia. F2112 A-T fibroblasts, KAP-1 phosphorylation AlphaLISA; neocarzinostatin DNA damage 30 min before lysis. Potency, µM (highest dose often 57.5 µM), usual class: activators. hit rate 0.19% among 320,000. AID 485349, 2010; further: nearly all actives have a fitted effect of over 45% in size
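hTERT-immortalized A-T patient fibroblasts (F2112), 500 cells/well in OPTI-MEM, 1% FBS, got compounds for 60 min, then NCS for 30 min at 37C. Lysates were then assayed for phospho-KAP-1 by AlphaLISA (anti-pKAP1 donor, anti-KAP1 acceptor beads), 6 hr at 25C.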
TrxR1 substrate = qHTS Assay for Substrates of Mammalian Selenoprotein Thioredoxin Reductase 1 (TrxR1): qHTS | purified TrxR1 substrate turnover, NADPH consumption readout | Thioredoxin reductase 1, cytoplasmic (Rattus norvegicus), O89049 | Potency, µM (series often up to 114 µM) | AID 588456, 2011 | hit rate 0.01% among 390,000; further: nearly all actives have a fitted effect of over 50% in size
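Rat TrxR1, dispensed at 90 nM, was prereduced with 400 uM NADPH (final) for 5 min at ~22 deg C, then incubated with compound 15 min before 400 uM selenite. A first-read NADPH fluorescence drop versus no-compound background flagged substrates.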
Numbers stand for hits; - = inactive; ? = inconclusive; . = no result given; [ ] = remark or other dose. Unless noted, the call rests on the fitted dose curve; in most records, active means well fitted curve in the direction sought with a large enough effect; inconclusive means small, poorly fitted or top-dose-only effect, or another doubt; inactive means no such curve, though single readings can be large; an effect the other way counts as inactive or inconclusive.

SMILES	TrxR1 inh	Pin1 inh	N370S GC mod	pAkt inh	AT treatment	TrxR1 substrate
CCCOc1cccc(C(=O)NC(=S)Nc2cccc(C(F)(F)F)c2)c1	-	-	-	-	-	-
O=c1c2ccccc2nc2sc(NCc3ccccc3)nn12	.	-	.	.	.	.
CCOC(=O)C(CC)Sc1ncnc2c1c(-c1ccccc1)cn2-c1ccc(OC)cc1 (stereo not given)	-	-	.	.	.	-[2.29 µM]
Cc1ccc(C)c(C(=O)CSc2n[nH]c(C)n2)c1	35.5µM	-	-	-	-	-
CC(C)OC(=O)CN1C(=O)S/C(=C/c2ccc(N3CCCCC3)o2)C1=O	?	?	-	-	-	-
O=C(NC1CC1)c1cc(-c2ccco2)nc2ccccc12	-	21µM	-	-	-	-
O=C(CCl)N=c1sccn1Cc1ccccc1Cl	25µM	-	-	-	-	-
Cn1c(=O)c([N+](=O)[O-])c(Cl)c2ccccc21	2.2µM	-	-	-	-	-
Cc1cc(/C=C/c2c(C)cnc3ccccc23)ccc1N(C)C	-	.	.	.	.	-
Cc1ccc(-c2csc3ncnc(Sc4nnnn4-c4ccccc4)c23)cc1	-	.	.	.	.	-
CCOc1cc(C=C(C#N)C#N)ccc1Oc1ccc([N+](=O)[O-])cn1	10µM	-	-	-	-	-
COc1ccc(C2=CC(=O)N(Nc3ccccc3)C2=O)cc1	?	-	-	-	-	-
Cc1cc(C)cc(NC(=S)NCC2CCCO2)c1 (stereo not given)	-	-	?	-115%	-	-
CCN1C(=NCCc2c[nH]c3ccccc23)N[C@@H](c2ccccc2)C(C(=O)OC)=C1C	.	.	-	.	-	.
C/C(CCc1oc2ccc(Cl)cc2c1-c1ccc(C)o1)=N\O	10µM	-	?	-	-	-
OCCNCCOc1ccccc1-c1ccccc1	-	-	-	-	-	-
O=C(C1CCCN(Cc2ccccc2F)C1)N1CCCCC1 (stereo not given)	-	-	-	-	-	-
CC(NC(=O)C1CCCN1C(=O)CN)C(=O)O (stereo not given)	.	.	-	.	.	.
Cc1ccc2cc(C=C(C#N)C#N)c(N3CCCCC3)nc2c1	1µM	?	-	-	-	-
c1nc(NCC2CCCO2)c2ccc(-c3ccc4c(c3)OCO4)cc2n1 (stereo not given)	.	-	.	.	.	.
COc1ccc(-c2onc(C)c2C)cc1S(=O)(=O)Nc1cccc(C#N)c1	-	-	.	.	.	-
ONCc1ccccc1	.	.	-	.	.	.
Cc1ccc(-c2cc(C(=O)NCCCn3ccnc3)c3cc(Br)ccc3n2)o1	14.1µM	-	-	-	-	-
CCCCC1C(=O)N(c2ccccc2)N(c2ccc(O)cc2)C1=O (stereo not given)	7.9µM	-	-	-	-	-
CCOC(=O)c1cc(-c2ccccc2)n(CCCC(=O)Nc2ccccc2C)c1C	-	-	.	.	.	-
SMILES	TrxR1 inh	Pin1 inh	N370S GC mod	pAkt inh	AT treatment	TrxR1 substrate
CCOc1ccc(C2CC(=O)n3nc(-c4ccc(C)cc4)nc3S2)cc1 (stereo not given)	-	-	.	.	.	-
CNC(=O)c1ccc2nc(-c3ccco3)c(-c3ccco3)nc2c1	3.98µM	.	.	.	.	-
COc1ccc2c(c1)CCc1c(C(=O)NCCN3CCOCC3)noc1-2	40µM	-	-	.	-	-
Cc1ccc(SC(CC(=O)c2ccc(C)cc2)C(=O)O)cc1 (stereo not given)	40µM	-	-	-	-	-
CCN(CC)Cc1cc(O)c(CN(CC)CC)cc1O	10µM	?	-	-	-	-
Clc1ccc(-c2nnc(-c3ccco3)nc2N2CCCCC2)cc1	6.31µM	-	?	-	-	-
CCOC(=O)C(CN1CCCC1)c1ccccc1 (stereo not given)	-	-	-	-	-	-
O=C(NC(=S)Nc1cccc(S(=O)(=O)NC2=NCCC2)c1)c1cc(-c2ccco2)nc2ccccc12	25µM	?	-	-	-	-
O=C(c1cc(COc2ccc(F)cc2F)on1)N1CCN(C(=O)c2ccco2)CC1	50µM	-	-	-	-	-
O=CC(=O)c1ccc(Cl)cc1	-	.	.	.	.	-
CC(C)(C)OC(=O)CC(=O)NNC(=O)c1cc2ccccc2[nH]1	.	-	.	.	.	.
CC(C)Cc1nnc(NC(=O)CSc2nc(=O)cc(N)n2-c2ccccc2)s1	-	-	-	-114.0%	-	-
COc1ccc(C(=O)Nc2ccc(Cl)c(Cl)c2)c(OC)n1	-	-	-	-129.1%	-	-
Brc1ccc(Nc2c3c(nc4nncn24)CCC3)cc1	22µM	-	.	.	.	-
Cc1ccc(S(=O)(=O)N2CCN(c3nc(-c4ccco4)nc4ccccc34)CC2)cc1	.	-	.	.	.	.
O=C(CS(=O)(=O)c1ccccc1)c1cc2cc(F)ccc2oc1=O	-	-	-	.	?	-
O=c1c(C(c2ccc(Br)cc2)c2c(O)nc3n(c2=O)CCCS3)c(O)nc2n1CCCS2	7.1µM	-	-	-	-	?
O=C1c2ccccc2C(=O)N1c1cccc2ncccc12	.	-	.	.	.	.
CN1CC(c2ccccn2)C2(SC(=S)N(Cc3ccccc3)C2=O)C12C(=O)Nc1ccccc12 (stereo not given)	-	-	-	-84%	-	-
CCOc1ccc(-c2nnc(SCC(=O)NCc3ccccc3)o2)cc1	-	-	.	.	.	-
COC(=O)C1=CN(C(C)C)C=C(C(=O)OC)C1c1cccc(OC)c1	-	-	-	-	-	-
Oc1ccc2ccccc2c1CNc1ccc(Br)cc1	28.2µM	-	-	-	-	-
CCc1ccc(NCc2cc3cc(OC)c(OC)cc3n(CC(=O)Nc3cc(C)ccc3C)c2=O)cc1	-	-	.	.	.	-
N#Cc1ccc(NS(=O)(=O)c2ccc3c(c2)CCC(=O)N3)cc1	.	-	.	.	.	.
Cc1c(CC(=O)NCC(=O)N[C@H](Cc2ccccc2)C(=O)O)c(=O)oc2cc(O)ccc12	79µM	-	?	-	-	-
Cc1cc(C)cc(NS(=O)(=O)c2c(C)nc3scc(C)n3c2=O)c1	-	-	.	.	.	-
O=C(O)c1cc(N2C(=O)C3CC=CCC3C2=O)ccc1NCc1cccnc1 (stereo not given)	-	-	-	-116%	.	-
CCCC1C2C(=O)N(c3ccccc3)C(=O)C2ON1c1ccccc1 (stereo not given)	-	-	-[12.8 µM]	-	-	-
Cc1ccc2nc(Cl)c3nnnn3c2c1	8.9µM	?	-	-	-	-

Compound activity as filed in PubChem.
